The sample as a whole holds a higher share of hits than the screen did.
VHR inh color: VHR1 (DUSP3) phosphatase inhibition | inhibition, % at 20 µM | 50,000 tested, 0.7% active | P51452 | recombinant VHR phosphatase, colorimetric substrate read-out; in the data active = inhibition above about 60%
Target sequence (P51452 whole entry, looked up): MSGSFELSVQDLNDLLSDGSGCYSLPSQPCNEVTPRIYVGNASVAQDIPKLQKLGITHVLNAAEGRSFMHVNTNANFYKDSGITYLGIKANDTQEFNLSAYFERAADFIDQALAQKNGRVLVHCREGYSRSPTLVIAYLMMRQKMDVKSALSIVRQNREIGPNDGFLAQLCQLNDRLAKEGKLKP
Active calls of the source: *.

SMILES	VHR inh color
CCCCNC(=O)/C(=C/c1ccc(OC)cc1)NC(=O)c1ccc([N+](=O)[O-])cc1	13
O=C(O)c1cccc2c1NC(c1ccc([N+](=O)[O-])cc1)C1CC=CC21 (stereo unspecified)	49
O=C1NC(=S)N(c2ccc(Cl)cc2)C(=O)/C1=C\c1ccc(-c2cccc(C(=O)O)c2)o1	-7
CCOC(=O)c1ccc(-c2ccc(/C=C3/C(=O)NN(c4cccc(Cl)c4)C3=O)o2)cc1	1
Nc1sc(=S)nc2sc3c(c12)CCN(Cc1ccccc1)C3	72*
COc1ccc2[nH]c3c(c2c1)CCn1c-3nc2scc(-c3ccccc3)c2c1=O	-8
COc1ccc(C2CC(=O)C3=C(C2)Nc2ccccc2NC3c2c(F)cccc2Cl)cc1 (stereo unspecified)	8
C=CCN1C(=O)/C(=C\c2ccc(OCc3ccc(F)cc3)c(OCC)c2)C(=O)NC1=S	75*
CCCn1c(/C=C(/OC(=O)c2ccccc2)c2ccccc2)nc2ccccc21	-14
CCOC(=O)C1=C(c2ccccc2)N=c2s/c(=C\c3cccc(O)c3)c(=O)n2C1c1cccc(OC)c1OC (stereo unspecified)	-4
COc1cccc(/C=C2/C(=O)NC(=O)N(c3ccc(C(C)C)cc3)C2=O)c1O	89*
CC(=O)Nc1cc(-c2ccc(Cl)cc2)nn1-c1ccccc1	4
Cc1cc(NC(=O)c2cccc(F)c2)ccc1NC(=O)c1ccccc1	1
Cc1nc2cc(N=Cc3ccc(N(C)C)cc3)ccc2n1Cc1ccccc1	-6
COc1ccc(Oc2ccc(Oc3ccc(OC)cc3)cc2)cc1	-9
O=C(O)C1C2CCCC1C2c1ccccc1 (stereo unspecified)	101*
O=C(O)c1ccc(/C=C2\SC(=S)N(C(Cc3ccccc3)C(=O)O)C2=O)cc1 (stereo unspecified)	-13
O=C1CC(c2ccccc2)CC2=C1C(c1ccc(-c3ccccc3)cc1)Nc1ccccc1N2 (stereo unspecified)	4
COCCCNS(=O)(=O)c1ccc(OC)cc1	4
COC(=O)c1c(NC(=O)/C=C/C(=O)O)sc(C)c1-c1cc(C)ccc1C	0
N/C(=N\OC(=O)c1ccc(Cl)cc1Cl)c1ccc(Br)cc1	-10
O=C1c2ccccc2CCC1C1(O)C(=O)Nc2ccc(Br)cc21 (stereo unspecified)	117*
CN1CCN(c2ccc3c4c(cccc24)C(=O)c2ccccc2-3)CC1	-7
CC(=O)C(=Cc1cc(C(C)(C)C)c(O)c(C(C)(C)C)c1)C(C)=O	2
CCc1ccc(-n2c(C)cc(/C=C3/NC(=S)NC3=O)c2C)cc1	-16
SMILES	VHR inh color
O=C(NC(Cc1ccccc1)C(=O)NCc1ccco1)OCc1ccccc1 (stereo unspecified)	-6
Cc1c(NC(=O)c2ccc(-c3ccc([N+](=O)[O-])cc3)o2)cccc1-c1nc2ncccc2o1	-6
CCCOC(=O)c1ccc(NC(=O)CCC)cc1	111*
COC(=O)c1c(N)sc2c1CCCCCC2	-13
COc1ccccc1-n1cnc2cc(NC(C)=O)ccc21	-6
CCOc1cccc(C(=O)NCc2ccncc2)c1	-15
Cc1ccc(S(=O)(=O)NC(Cc2ccccc2)C(=O)Nc2ccc(F)cc2)cc1 (stereo unspecified)	-24
CC(=O)Nc1nonc1-c1nc2ccccc2n1Cc1ccccc1	-2
Cc1ccc(N2C(=O)CC(N(C)Cc3ccccc3)C2=O)c(C)c1 (stereo unspecified)	-5
COc1ccc(C2CC(=O)C3=C(C2)Nc2ccccc2NC3c2ccc3ccccc3c2)cc1 (stereo unspecified)	11
COC(=O)C1C2C(=O)N(c3ccc([N+](=O)[O-])cc3)C(=O)C12c1ccc(Cl)cc1 (stereo unspecified)	102*
CCN1C(=O)/C(=C\c2cc(Cl)ccc2OCc2ccccc2)SC1=S	105*
O=C(N/N=C\c1ccc([N+](=O)[O-])o1)c1nc(-c2ccccc2)cc(-c2ccccc2)n1	-15
CCOC(=O)c1sc(NC(=O)c2ccc(C)c([N+](=O)[O-])c2)c(C(=O)OCC)c1C	-19
Cc1cc2c(cc1C)NC(c1c(F)cccc1F)C1=C(CC(C)(C)CC1=O)N2 (stereo unspecified)	-9
O=C(COc1ccc(Cl)cc1Cl)Oc1ccccc1	84*
CC1=C(C#N)c2nc(N)c(C#N)c(C)c2/C1=C\c1ccc(C)o1	54
CCCC1=NN2C(=N)/C(=C/c3ccc(OCc4ccc(F)cc4)c(OCC)c3)C(=O)N=C2S1	100*
CCN(CC)c1ccc(NC(=O)c2ccc(-c3cccc(Cl)c3)o2)cc1	-23
O=C1CCCC2=C1C(c1ccc3c(c1)OCO3)Nc1ccc3ccccc3c12 (stereo unspecified)	-7
O=c1[nH]c(/C=C/c2ccc(N3CCOCC3)c([N+](=O)[O-])c2)c([N+](=O)[O-])c(=O)[nH]1	80*
CCCCc1n[nH]c2c1/C(=N\O)CC(C)(C)C2	-6
CN1C(=O)/C(=C\c2ccc([N+](=O)[O-])o2)SC1=S	-4
CC(=C1C(=O)c2ccccc2C1=O)N1CCCC1	-6
CCOc1cc(/C=C2/C(=N)N3N=C(CC)SC3=NC2=O)ccc1OCc1ccc(F)cc1	5
SMILES	VHR inh color
COC(=O)c1c(N)sc2c1CCCC2	19
COc1ccc(/C=C2\SC(=S)N(CCC(N)=O)C2=O)cc1	-8
Cc1cc(C)c(NC(=O)C2C3CCC4C(CCC32)C4(Cl)Cl)c(C)c1 (stereo unspecified)	103*
O=C1NC(=O)N(c2ccc(Cl)cc2)C(=O)/C1=C\c1ccc(-c2ccccc2[N+](=O)[O-])o1	-8
CC(=O)Nc1ccc(NC(=S)Nc2ccccc2)cc1	7
COc1cc(N)ccc1-n1c(C)ccc1C	70*
COc1ccccc1NC(=O)C1C2C3CCC(C3)C12 (stereo unspecified)	-23
O=C(/C=C/c1ccco1)Nc1ccc(Cl)c(Cl)c1	10
O=C(NCc1ccccc1)c1ccc(S(=O)(=O)c2ccccc2)cc1	1
O=C(NCc1cccnc1)c1ccc(C#Cc2ccccc2)cc1	-6
CC(C)C1=NN2C(=N)/C(=C/c3ccc(-c4ccc([N+](=O)[O-])cc4)o3)C(=O)N=C2S1	-4
O=C1NN(c2ccc(F)cc2)C(=O)/C1=C\c1ccc(-c2cccc(C(=O)O)c2)o1	-10
N#Cc1c(N)sc2c1CCN(Cc1ccccc1)C2	102*
O=C1CC(c2ccc(F)c(F)c2)c2cc(Br)c3ccccc3c2N1 (stereo unspecified)	6
O=c1[nH]nc(SCc2ccc([N+](=O)[O-])cc2)c(=O)[nH]1	-32
O=C1CC(c2ccccc2)CC2=C1C(c1ccco1)Nc1ccccc1N2 (stereo unspecified)	7
O=[N+]([O-])c1ccc(N2CCOCC2)cc1NCCCN1CCOCC1	6
CC(=O)c1ccc(-n2c(C)ccc2C)cc1	11
COc1ccccc1N1N=C(c2ccccc2)CC1c1ccccc1 (stereo unspecified)	-24
COc1ccc(C2CC(=O)C3=C(C2)Nc2ccccc2NC3c2ccc(-c3ccccc3)cc2)cc1OC (stereo unspecified)	-16
O=C1CC(c2ccc3c(c2)OCO3)CC2=C1C(c1ccc(-c3ccccc3)cc1)Nc1ccccc1N2 (stereo unspecified)	115*
CCOC(=O)N1CCN(C(=O)c2ccc(C#Cc3ccccc3)cc2)CC1	18
CC(C)OC(=O)c1ccc(NC(=O)COc2ccc(Cl)cc2)cc1	-4
CCOc1ccccc1/C=N/N1CCN(Cc2ccc(Cl)cc2)CC1	4
CC12CNCC(C)(CN(Cc3ccc(Br)cc3)C1)C2	-29
SMILES	VHR inh color
CCOC(=O)c1c(NC(=O)c2ccncc2)sc2c1CCC(C)C2 (stereo unspecified)	0
COc1ccccc1N1C(=O)C(=Cc2cccn2C)C(=O)NC1=S	77*
O=C1C=C(NCc2ccc3c(c2)OCO3)CC(c2ccccc2)C1 (stereo unspecified)	101*
COc1cccc(N2C(=O)NC(=O)/C(=C/C=C/c3ccccc3[N+](=O)[O-])C2=O)c1	21
COc1ccc(NC(=O)c2c(NC(=O)c3ccccc3)sc3c2CCCC3)cc1	-14
CN1C(=O)/C(=C\c2ccc(Sc3ccc(Cl)cc3)o2)SC1=S	62*
O=C(/C=C/c1ccco1)NC(=S)NCc1ccccc1	75*
O=C1C=C/C(=N\S(=O)(=O)c2ccccc2)C=C1Cl	24
